# Compound activity from PubChem BioAssay.
# An excerpt weighted towards active compounds, which were near 18% of everything screened.
# TDP1 cell CPT: qHTS for Inhibitors of human tyrosyl-DNA phosphodiesterase 1 (TDP1): qHTS in cells in presence of CPT | chicken DT40 Tdp1-/-;hTDP1 cells + 20 nM CPT, ATP luminescence, 48 h | Potency, µM (series often up to 46.2 µM), without a hit: at the highest dose activity change, negative = growth inhibition, hits mostly inhibitors | hit rate 12% among 420,000 | AID 686979, 2013; also: nearly all actives have a fitted effect of over 55% in size
#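 Chicken DT40 Tdp1-/- cells complemented with human TDP1, 400 cells/well, exposed to compounds plus 20 nM camptothecin for at least 48 h at 37 C; viability read as ATP content by CellTiter-Glo luminescence.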
# PLK1 PBD block: qHTS for Inhibitors of PLK1-PDB (polo-like kinase 1 - polo-box domain): Primary Screen; Serine/threonine-protein kinase PLK1 (Homo sapiens), P53350; Potency, µM, inactives show max response, negative = inhibition, usual class: inhibitors; Plk1 PBD binding of FITC phosphopeptide, fluorescence polarization; hit rate 2.8% among 360,000; also: series mostly up to about 57 µM; nearly all actives have a fitted effect of over 65% in size
# TDP1 cell noCPT: qHTS for Inhibitors of human tyrosyl-DNA phosphodiesterase 1 (TDP1): qHTS in cells in absence of CPT; hit rate 15% among 420,000; Potency, µM (titrated, usually from 46.2 µM), inactives show at the highest dose activity change, negative = growth inhibition, most hits filed as inhibitors; DT40 Tdp1-/- hTDP1 cells, no CPT, ATP luminescence, 48 h; AID 686978, 2013; also: nearly all actives have a fitted effect of over 55% in size
#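 Camptothecin absent (DMSO only). Human TDP1-complemented DT40 knockout cells, 400 cells/well, 37 °C for minimum 48 hr; ATP measured via CellTiter-Glo, 30 min dark incubation, luminescence.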
# VDR inh: Inhibitors of the vitamin D receptor (VDR): qHTS; Vitamin D3 receptor (Homo sapiens), P11473; VDR-SRC2-3 peptide fluorescence polarization, 2 h; Potency, µM, for inactives: max response, negative = inhibition, actives largely listed as inhibitors; hit rate 0.93% among 400,000
#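 VDR–SRC2-3 interaction, FP format. Cmpds 23 nl via pintool, brief spin, 2 h ambient incubation.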
# TDP1 inh: qHTS Assay for Inhibitors of Tyrosyl-DNA Phosphodiesterase (TDP1). Tyrosyl-DNA phosphodiesterase 1 (Homo sapiens), Q9NUW8. recombinant TDP1, AlphaScreen DNA substrate cleavage. Potency, µM (titrated, usually from 130 µM), without a hit: at the top dose activity change, negative = inhibition, most hits filed as inhibitors. hit rate 0.28% among 350,000. AID 485290, 2010; also: nearly all actives have a fitted effect of over 40% in size
# Target sequence (Q9NUW8 whole entry, looked up): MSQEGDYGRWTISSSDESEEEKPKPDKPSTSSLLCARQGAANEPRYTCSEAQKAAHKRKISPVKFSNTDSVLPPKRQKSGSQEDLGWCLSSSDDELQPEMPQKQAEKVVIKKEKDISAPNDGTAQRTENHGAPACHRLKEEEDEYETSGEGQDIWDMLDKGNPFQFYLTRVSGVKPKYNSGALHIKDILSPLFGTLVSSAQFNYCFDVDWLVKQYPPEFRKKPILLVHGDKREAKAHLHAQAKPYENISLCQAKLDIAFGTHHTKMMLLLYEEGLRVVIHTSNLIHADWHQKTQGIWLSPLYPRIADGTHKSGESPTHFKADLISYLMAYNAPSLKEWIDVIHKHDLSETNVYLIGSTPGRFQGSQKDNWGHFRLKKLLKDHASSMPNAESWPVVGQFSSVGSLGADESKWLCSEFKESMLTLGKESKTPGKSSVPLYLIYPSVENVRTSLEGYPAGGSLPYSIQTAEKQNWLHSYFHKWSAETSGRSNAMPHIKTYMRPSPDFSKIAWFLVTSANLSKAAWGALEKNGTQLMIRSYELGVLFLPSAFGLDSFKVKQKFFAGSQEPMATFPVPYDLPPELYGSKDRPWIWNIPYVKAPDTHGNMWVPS
#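 Compounds were preincubated with Tdp1 (1 nM final) for 15 min at room temperature before substrate (15 nM final) started a 5 min reaction; beads (10 ug/ml final) were then added for 10 min before AlphaScreen detection.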
# GCN5L2 inh: qHTS Assay for Inhibitors of GCN5L2 | GCN5L2 HAT assay, ThioGlo1 CoA-SH fluorescence | Potency, µM (highest dose often 58.9 µM), for inactives: at the highest dose activity change, negative = inhibition, actives largely listed as inhibitors | hit rate 0.21% among 390,000
#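 qHTS, 1536-well. 20nM enzyme, pH 7.5 HEPES/EDTA/Tween-20 buffer; 15 min compound preinc., RT. Start: 75uM H3(1-25), 70uM AcCoA, 50uM ThioGlo1. Read Ex340/Em540 at t=0 (autofluorescence flag) and t=20 min.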
# Active calls of the source: *; ? = inconclusive; nt = no result shown; [ ] = another dose, or the depositor's remark. Calls follow the shape of the dose curve; as a rule, active = well fitted curve in the direction sought with a large enough effect; inconclusive = small, poorly fitted or top-dose-only effect, or another doubt; inactive = no such curve, though single readings can be large; an effect the other way counts as inactive or inconclusive. % is scaled to controls: 0 for no effect and ±100 for the full control effect; potency is read from the fitted curve at half-maximal effect.
SMILES,TDP1 cell CPT,PLK1 PBD block,TDP1 cell noCPT,VDR inh,TDP1 inh,GCN5L2 inh
CN(C)CCCNc1ncnc2sc(-c3ccccc3)cc12,?,-7%,16µM*,-21%,nt,-5%
Clc1ccc(C2Nc3cccc4cccc(c34)N2)cc1,?,?,?,-8%,10%,0%
O=C1OC(c2ccccc2)(N(Nc2ccccc2)c2ccccc2)c2ccccc21 (stereo not given),?,6%,23µM*,nt,nt,nt
C[C@H](Cc1nc2c(cnn2-c2ccccc2Cl)c(=O)[nH]1)C(F)(F)F,nt,nt,nt,?,11%,17%
c1ccc(SCc2cn(C[C@H]3CC[C@@H]([C@@H]4CC[C@H](Cn5cc(CSc6ccccc6)nn5)O4)O3)nn2)cc1,?,-12%,16µM*,-6%,nt,-3%
CCN(CC)S(=O)(=O)c1ccc(NC(=O)C(C)N(c2ccc(OC)cc2)S(C)(=O)=O)cc1 (stereo not given),?,6%,18µM*,17%,4%,-23%
COC(=O)c1ccc(COC(=O)c2ccc(C)c(S(=O)(=O)N3CCCCC3)c2)cc1,29µM*,-11%,?,14%,2%,-6%
CN(C)S(=O)(=O)c1ccc(Cl)c(C(=O)NC2CCCCCCC2)c1,?,-5%,?,-25%,12%,-1%
Cc1cccc(C)c1NC(=O)C(c1ccc(-c2ccccc2)cc1)n1c(=O)c(-c2cc3ccccc3[nH]2)nc2ccccc21 (stereo not given),?,6%,?,nt,nt,nt
CCCCN(C)C(=O)C1CCCN(c2ncnc3onc(-c4ccc(F)cc4)c23)C1 (stereo not given),15µM*,nt,23µM*,3%,3%,13%
Cc1ccccc1Nc1nc(Nc2ccccc2C)nc(SC2=NCCS2)n1,23µM*,-12%,21µM*,-18%,12%,-1%
CCOc1ccc(C(=O)N/N=C(/C)C2C(=O)c3ccccc3C2=O)cc1,0.58µM*,0%,0.65µM*,-17%,7%,2%
CN(C)c1ccc(CNC(=O)c2ccccc2NC(=O)c2nsc3ccccc23)cc1,16µM*,nt,13µM*,1%,3%,-2%
Cc1ccc(-n2ncc3c2CCCC3NC(=O)c2ccoc2)cc1C (stereo not given),?,2%,?,9%,4%,0%
O=C(OCc1nnc(-c2cccs2)o1)C1=NN(c2ccccc2)C(=O)CC1,3%,0%,?,-10%,1%,-2%
COc1cc(/C=C(\C#N)c2nc(-c3cc4ccccc4oc3=O)cs2)ccc1O,18µM*,4%,18µM*,-19%,0%,-2%
COc1ccccc1/C=C/C=N\N1CCN(Cc2ccccc2Cl)CC1,?,1%,29µM*,7%,-2%,-5%
CC(O)C(NS(=O)(=O)c1ccc(Cl)cc1)C(=O)OCC(=O)c1ccc2c(c1)NC(=O)CO2 (stereo not given),-15%,2%,7%,-5%,nt,nt
Cc1noc(C)c1COC(=O)c1cccc(S(=O)(=O)N2CCCCCC2)c1,15µM*,-3%,15µM*,4%,2%,-3%
CCOc1cc(C2c3c(oc4cc(C)c(Cl)cc4c3=O)C(=O)N2Cc2ccco2)ccc1O (stereo not given),18µM*,-2%,16µM*,3%,2%,-8%
COC(=O)c1cc2cc(Cl)ccc2nc1SC,10%,-9%,-3%,5%,-3%,2%
COc1cc2[nH]c(=O)n3nc(-c4ccccc4)nc3c2cc1OC,23µM*,-4%,21µM*,2%,0%,-3%
CC(=O)Nc1c(C(=O)Nc2ccccc2F)oc2ccccc12,-16%,nt,?,-5%,4%,-1%
CCSc1nc2ccccc2[nH]1,4%,-3%,-1%,-11%,6%,0%
Cc1ccc(-n2nc(CO)c(C(=O)NCCc3ccccc3)n2)cc1C,-14%,nt,?,0%,5%,-2%
SMILES,TDP1 cell CPT,PLK1 PBD block,TDP1 cell noCPT,VDR inh,TDP1 inh,GCN5L2 inh
O=CNc1cc(-c2ccsc2)cn2c(-c3ccccc3)cnc12,16µM*,?,21µM*,nt,nt,nt
COC(=O)Cc1ccc(NC(=S)NCCSc2ccc(Cl)cc2)cc1,?,1%,21µM*,10%,4%,-7%
O=C1CCCCC2CCCCN12 (stereo not given),nt,nt,nt,8%,5%[234 µM],-15%[135 µM]
CN(C)Cc1ccccc1-c1cncnc1NCc1cccs1,1%,nt,-11%,2%,4%,-8%
NC(=O)C1CCN(c2csc3ccc(F)cc3c2=O)CC1,-9%,nt,-11%,16%,-4%,-2%
O=C(c1ccccc1)N1c2nc(-c3ccco3)nn2C2(CCCCC2)[C@@H]2CCCC[C@@H]21,-4%,nt,2%,-9%,4%,-5%
COc1cccc(NC(=O)CSc2nc3ccccc3c(=O)n2C)c1,16µM*,0%,23µM*,-3%,2%,1%
O=C(O)C(Oc1ccc2ccccc2c1)c1ccccc1 (stereo not given),1%,-7%,-21%,8%,nt,nt
COC(=O)c1ccc(NC(=O)c2c(Br)cnn2C)cc1,?,24µM*,-19%,?,nt,-5%
COc1ccc(-c2nc(C#N)c(N3CCCCC3)o2)cc1,-5%,-7%,-26%,-29%,nt,-2%
CC1=NN(Cc2ccccc2)C(=O)C1C(c1ccc(Cl)cc1)C(C#N)C#N (stereo not given),10µM*,7.5µM*,10µM*,40µM*,11%,-8%
Cc1ccc(CNC(=O)CS(=O)Cc2nc(-c3cccs3)oc2C)cc1 (stereo not given),23µM*,?,?,?,3%,-1%
Cc1cccc(-n2c(SCC(=O)N3CCCC3)nc3n[nH]c(C)c3c2=N)c1,?,-8%,?,-2%,3%,-6%
CCCCN(CCCC)CCCNC(=O)C1CC(c2ccc(C(F)(F)F)cc2)=NO1 (stereo not given),?,-2%,?,-23%,6%,-3%
Cc1ccc2[nH]c3c(N4CCN(Cc5ccccc5)CC4)ncnc3c2c1,13µM*,-6%,9.2µM*,-6%,7%,-3%
Cc1[nH]nc(C(=O)NN=Cc2ccccc2Cl)c1N=NN(C)C,9.2µM*,-5%,6.5µM*,?,nt,nt
